High-throughput results from PubChem BioAssay.
SMARCA2 activ: increases SMARCA2 function in MMTV reporter cells; MG213 cells, MMTV-luciferase reporter, dexamethasone, overnight; activation, % at 9.1 µM; 370,000 compounds, 1% hits; AID 652017; in the data active = activation above about 7.8%;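 also: 0% = vehicle wells and 100% = reference activator wells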
DAX1 inh-1: DAX1 (NR0B1) inhibition, primary screen. HEK293T StAR-luciferase reporter, SF-1/DAX-1 repression relief. inhibition, % at 6.8 µM. 370,000 compounds, 1.1% hits;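 active = inhibition above the mean over all tested compounds plus 3 SD, cut at about 3.6% in these data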;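 also: 0% = DAX-1 cells with DMSO and 100% = cells lacking DAX-1 with DMSO; higher inhibition means more luminescence from relief of DAX-1 repression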
hcDAF-12 act: activators of H. contortus DAF-12 nuclear receptor | HEK293 hcDAF-12 lit1-tk-luc reporter, luminescence; 0% DMSO, 100% Δ7-dafachronic acid | activation, % at 6.8 µM | 370,000 compounds, 1.4% hits;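 active = activation above the mean of all tested compounds plus 3 SD, cut at about 5.5% in these data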;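 also: 100% = response to 3 µM Δ7-dafachronic acid high control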
DAX1 inh-2: inhibits human nuclear receptor DAX1. 340,000 compounds, 0.99% hits. HEK293 Gal4-DAX1 luciferase reporter, luminescence. inhibition, % at 6.75 µM;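 active = inhibition above the mean over all tested compounds plus 3 SD, cut at about 4.2% in these data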;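 also: 0% = DAX1-transfected cells with DMSO and 100% = empty-vector control cells with DMSO; inhibition shows as a rise in luminescence from relieved DAX1 repression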
Target sequence (P51843 207-470 limits assumed): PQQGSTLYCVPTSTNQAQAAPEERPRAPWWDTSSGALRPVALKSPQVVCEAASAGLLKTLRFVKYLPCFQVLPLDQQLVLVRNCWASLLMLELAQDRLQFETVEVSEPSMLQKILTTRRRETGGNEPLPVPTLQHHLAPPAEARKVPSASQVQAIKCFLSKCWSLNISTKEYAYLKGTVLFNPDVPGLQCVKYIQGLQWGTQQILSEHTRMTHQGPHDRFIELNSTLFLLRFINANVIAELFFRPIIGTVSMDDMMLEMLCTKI
ssDAF12 agonist: activators of S. stercoralis DAF-12 nuclear receptor; HEK293 ssDAF-12/GRIP1 lit1-tk-luc reporter, luminescence; % of 3 µM dafachronic acid response; activation, % at 6.8 µM; 370,000 compounds, 1% hits; AID 652126;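 active = activation above the mean over all tested compounds plus 3 SD, cut at about 0.9% in these data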;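 also: 0% = DMSO-only wells and 100% = 3 µM delta7-dafachronic acid wells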
hgDAF12 agonist: agonists of H. glycines DAF-12 nuclear receptor | AID 687014 | HEK293 GAL4-hgDAF12 UAS-luciferase reporter, agonist luminescence; normalized to butyrate control | 370,000 compounds, 1.8% hits | activation, % at 6.8 µM;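 active = activation above a cutoff set at the mean of all screened compounds plus 3 SD, cut at about 10% in these data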;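 also: 0% = DMSO wells and 100% = sodium butyrate wells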
Starred values were filed as active, the others as inactive; x = not tested or not shown. Sampled rows, rich in hits. Any-hit rate of the full collection: about 4.8%.

SMILES	SMARCA2 activ	DAX1 inh-1	hcDAF-12 act	DAX1 inh-2	ssDAF12 agonist	hgDAF12 agonist
CSc1cccc(NC(=O)CSc2ncccc2C(=O)Oc2cccc([N+](=O)[O-])c2)c1	1	0	2	0	1.4*	3
CCOC(=O)C(C)Sc1ccc2nnc(CCNS(=O)(=O)c3ccccc3)n2n1 (stereo unspecified)	1	0	-1	5.8*	-1	0
COc1ccc(-c2ccc(SC)nn2)cc1	1	4.4*	5	-3	-1	5
CCOc1ccc(CCNC(=O)c2cc3sccc3n2CC)cc1OC	-4	-4	-5	x	-2	-4
O=S1(=O)c2ccc(Br)cc2OCCC2CCCCN21 (stereo unspecified)	1	0	1	x	0	2
Nc1[nH]c(C(=O)c2ccccc2)c(-c2ccc(F)cc2)c1C(=O)c1c[nH]c2ccccc12	-7	0	4	x	0	3
COc1ccccc1C(=O)NC1CCCCN(Cc2cccc(F)c2)C1=O (stereo unspecified)	0	-1	-3	x	-1	3
COc1ccccc1-c1nnc(SCC(=O)Nc2cccnc2Cl)n1C	1	1	4	0	0.9*	0
CN1CCCCC(NC(=O)c2cccc(F)c2)C1=O (stereo unspecified)	-1	0	-1	x	-1	-1
O=C(COC(=O)c1ccccc1-n1cnnn1)c1ccc(F)c(F)c1	2	4.0*	4	0	0.9*	8
CC1(C)Oc2ccc(NC(=O)c3ccco3)cc2O1	1	2	3	3	0	11*
Cc1cc(C(=O)Nc2ccc(N3CCOCC3)c(Cl)c2)c(C)o1	4	0	2	4.2*	-1	1
Nc1ncnc2c1ncn2[C@@H]1O[C@H](C(=O)N2CCC[C@@H]2C(=O)OCc2ccccc2)[C@@H](O)[C@H]1O	-6	-1	-1	x	-1	12*
COc1ccc2cc(C(=O)NCc3ccco3)c(=Nc3ccc(C(=O)O)cc3)oc2c1	5	1	5	-1	0	11*
CCOc1ccc(C(=O)NCC(=O)OCc2nnc(-c3ccccc3)o2)cc1OCC	-2	4.2*	0	1	-1	-2
Brc1ccc(/C=N/Nc2ccc3ccccc3n2)cc1	7	2	5	2	0	7
COc1ccc(-c2noc(-c3ccc(Cl)cc3[N+](=O)[O-])n2)cc1OC	5	1	5.7*	3	-1	7
Cn1c(-c2ccc(F)cc2)cc2onc(-c3c(F)cccc3Cl)c2c1=O	10*	3	2	1	1	11*
Clc1ccc(/C=C\c2nccc3c2[nH]c2ccccc23)cc1	0	1	5.7*	1	0	9
Cc1ccc(CNC(=O)CCCOc2cc(=O)n(C)c3ccccc23)o1	-4	0	-1	6.4*	-1	0
CN(C)c1ccc(/C=N/NC(=O)CN2CCCCC2)cc1Br	-2	1	-2	1	1.3*	-1
O=C(NC(=S)NCC1CCCO1)c1ccccc1Br (stereo unspecified)	-3	0	-1	0	-1	1
O=C(CC(=O)c1cc(Cl)ccc1O)c1ccccc1	2	1	2	3	-1	12*
Clc1ccc(-n2nnnc2-c2cnc3ccc(Cl)cc3c2-c2ccccc2)cc1	-6	0	-1	6.2*	-1	1
CCOC(=O)N[C@H](C(=O)N1CCC[C@H]1C(=O)NC1CCCC1)C1CCCCC1	-2	0	-2	x	-1	0
SMILES	SMARCA2 activ	DAX1 inh-1	hcDAF-12 act	DAX1 inh-2	ssDAF12 agonist	hgDAF12 agonist
Cn1ncc(N=Cc2ccccc2)c1C(N)=O	1	0	-1	0	-1	-1
CCOC(=O)C1=CCN(S(=O)(=O)c2ccc(Cl)cc2)C1c1cccc(F)c1 (stereo unspecified)	0	-1	0	x	-2	-1
Cc1ccc(-c2[nH]c3ccccc3c2SCCNC(=O)c2cc3ccccc3oc2=O)cc1	1	0	6.5*	-1	0	3
COC(=O)CC1C(=O)NCCN1C(=S)Nc1cccc(C)c1 (stereo unspecified)	-2	-1	0	-1	-1	1
COc1ccc(/C(C)=N/Nc2nncc3ccccc23)cc1	2	3	4	0	1	10
O=C(OC12CCCN(C1)/C(=C/c1ccncc1)C2)c1ccc(F)cc1 (stereo unspecified)	-1	-2	-3	x	-2	-1
O=c1c2ccccc2nc2sc(Nc3cccc(Cl)c3)nn12	2	0	2	0	0	1
Cc1ccccc1CS(=O)(=O)Cc1ccc(C(=O)Nc2c(C)cccc2C)o1	-6	-1	-3	x	-1	-1
O=C1Nc2ccccc2N(O)N1c1ccc(S(=O)(=O)Nc2ccccn2)cc1	0	1	3	1	0.9*	3
O=C(COc1ccccc1)Nc1ccc(Cl)cn1	0	1	0	-1	0	2
Cc1ccc(-c2n[nH]c(Cc3ccccc3)n2)cc1	7.9*	1	3	2	-1	7
COc1ccc(-c2csc(-c3ccc(O)cc3)n2)cc1	2	-2	2	-3	0	13*
COC(=O)C[C@H]1CC[C@@H]2[C@H](COc3ccc(NC(=O)C(C)C)cc3C(=O)N2C)O1	2	0	0	x	-1	-1
Cc1ccc(NC(=O)c2cc(Cl)nc3ccccc23)cc1	1	0	2	0	-1	1
CN(CCCNC(=O)c1cn(C)c2ccc(S(=O)(=O)N(C)C)cc2c1=O)c1ccccc1	1	-2	-1	5.3*	0	1
CCCOc1cccc(C2C(C(=O)c3ccc(C)o3)=C(O)C(=O)N2CCN2CCOCC2)c1 (stereo unspecified)	-1	0	5.8*	1	-1	1
CC(C)C1=NN(C(=O)c2ccccc2)C(O)(C(C)(C)C)C1 (stereo unspecified)	3	1	0	2	0	12*
CCN(C(=O)[C@@H](C1CC1)[C@@H](O)c1ccc(C(C)=O)cc1)c1ccccc1	-1	0	-2	x	-1	-2
Cc1ccc(-c2cnn3c(N4CCOCC4)cc(C)nc23)cc1	-1	0	4	7.6*	-1	0
Cc1cc(NS(=O)(=O)c2ccc(NC(=O)CSc3nnc(-c4ccco4)n3-c3ccc(Cl)cc3)cc2)nc(C)n1	-8	0	-2	x	0	2
COc1ccc(C(=O)NNC(=O)CSc2ccccc2)cc1	3	1	0	4.5*	-2	-2
COC(=O)c1ccc(COc2ccc(NC(C)=O)cc2)o1	-1	0	-1	1	-2	2
COc1cccc(N2CCN(CC(=O)N(C)Cc3ccccc3Cl)CC2)c1	-3	-1	-2	x	-1	-3
